This is a sample that favours compounds with a hit; in the whole collection about 2.1% have one here.
FUS yeast rescue = FUS proteinopathy suppression in yeast; S. cerevisiae FUS-expressing, growth rescue, OD600, 24 h; 390,000 compounds, 0.24% hits; Potency, µM (top dose mostly 76.6 µM), most hits filed as activators;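 note: plate controls were DMSO vehicle for no effect and reference control for full effect; nearly all actives have a fitted effect of over 55% in size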
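Read-out: OD at 600 nm after 24hr at 30C, reporting rescue of FUS-induced yeast toxicity. Cells at OD 0.005 in galactose (2%) minimal medium; compounds tested in a dilution series; CP55940 titration from 92uM final as control.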
Abeta rescue = A-beta toxicity reversal in yeast; yeast expressing A-beta42, growth rescue, OD600, 48 h; response scale: 0% DMSO, 100% iron-clioquinol control; Potency, µM (doses to about 46.1 µM), most hits filed as activators; 410,000 compounds, 0.063% hits; AID 1347071; note: nearly all actives have a fitted effect of over 55% in size
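Yeast A-beta toxicity model in growth medium with pinned compounds, 48 h at 30 C; growth read as absorbance at 600 nm. Normalized to FeCl3/clioquinol equimolar mix (positive) and DMSO (negative).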
aSyn rescue = rescues yeast growth from alpha-synuclein toxicity; Potency, µM (titrated, usually from 46.1 µM), inactives show at the highest dose growth rescue (activation), hits mostly activators; AID 652106; Yeast expressing alpha-synuclein, growth rescue, BacTiter-Glo, 24 h; 370,000 compounds, 0.14% hits; note: % of control where 0% means no effect; nearly all actives have a fitted effect of over 65% in size
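Screening used galactose-induced yeast with toxic alpha-synuclein levels, exposed to compound for 24 hr at 30 deg C. Cell growth, read with BacTiter-Glo luminescence, gave the measured signal.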
TDP43 rescue = inhibitors of TDP-43 toxicity in yeast; TDP-43 expressing yeast growth rescue, BacTiter-Glo, 24 h; Potency, µM (series often up to 46.1 µM), without a hit: top-dose growth rescue (activation), actives largely listed as activators; 410,000 compounds, 1.8% hits; AID 652104; note: % of control where 0% means no effect; nearly all actives have a fitted effect of over 50% in size
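Galactose-induced TDP-43 yeast, OD600=0.02, compound pinned; 24 hr, 30 deg C; BacTiter-Glo luminescence for growth. Inhibitors of TDP-43 toxicity read as activators.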
* = called active by the depositor; i = inactive; ? = inconclusive; . = no result shown; [ ] = remark or other dose. Calls come from the whole dose curve; as a rule, active = well fitted curve in the direction sought with a large enough effect; inconclusive = small, poorly fitted or top-dose-only effect, or another doubt; inactive = no such curve, though single readings can be large; an effect the other way counts as inactive or inconclusive. Potency is the fitted concentration of half-maximal effect.

SMILES	FUS yeast rescue	Abeta rescue	aSyn rescue	TDP43 rescue
O=[N+]([O-])c1cn(Cc2ccc(Cl)cc2)cn1	i	?	7%	11%
C=C(C)c1cccc(C(C)(C)NC(=O)Nc2ccc(C)cn2)c1	.	i	-2%	13µM*
CCOC(=O)C1=NNC(C(=O)c2ccc(Cl)cc2)C1c1ccccc1 (stereo unspecified)	i	i	17%	0%
Cc1cc(OCC(=O)NCCc2ccc(S(N)(=O)=O)cc2)c2c(C)cc(=O)oc2c1	i	i	-2%	20%
O=C1c2ccccc2C2N1CCCN2C(=O)c1sc2ccccc2c1Cl (stereo unspecified)	i	i	12%	18µM*
CSCC[C@H](NC(=O)N1CCn2c1nc1ccccc12)C(=O)N[C@@H](C(=O)O)c1ccccc1	i	i	-8%	12%
CC(=O)N1CCCc2cc(S(=O)(=O)N3CCCC(C(=O)N4CCN(c5ccccc5)CC4)C3)ccc21 (stereo unspecified)	i	i	0%	11%
Cc1ccc(CSc2nc3c(c(SCC(=O)O)n2)CCCC3)cc1	i	i	8%	35µM*
CCOCC(=O)Nc1cc(C(F)(F)F)ccc1Oc1cccc(Br)c1	i	?	-7%	?
Cc1nn(C(=O)c2ccccc2)c(C)c1Sc1ccc(Cl)cc1	?	i	.	35µM*
COc1ccccc1Nc1nc(NCCCN(C)C)nc(N)c1[N+](=O)[O-]	i	i	-1%	15%
Cn1cnc2nc[nH]c2c1=O	i	i	-2%	-3%
COc1ccc(C(=O)c2sc(Nc3ccccc3F)nc2N)cc1	i	i	13%	20µM*
CCCCC(=O)Nc1ccc(NC(=O)c2ccccc2OC)cn1	i	i	-1%	24%
COC(=O)N1C(=O)[C@](c2ccccc2)(C2CCCC2)N1C(=O)OC	i	i	2%	14µM*
COc1ccc(Cl)cc1NC(=O)CC(C)c1ccccc1 (stereo unspecified)	?	?	-10%	13µM*
CC(Cc1cccs1)NC(=S)Nc1ccc(F)cc1 (stereo unspecified)	i	13µM*	0%	-18%[0.397 µM]
COc1cccc(Nc2nc3ccccc3n3cnnc23)c1	i	i	0%	13µM*
COc1cc2oc3ccc(C#Cc4ccccn4)cc3c(=O)c2cc1OC	i	i	13µM*	9%
N#C/C(=C\c1ccc(OC(F)F)cc1)C(=O)N1CCCCC1	i	i	13µM*	?
CC(=O)N1CCN(c2nc3c(C)ccc(Cl)c3s2)CC1	i	i	.	?
O=C(N[C@@H]1C/C=C\C[C@H](CC(=O)N(CCO)Cc2ccccc2)C(=O)N[C@@H](Cc2c[nH]c3ccccc23)COC1=O)OCC1c2ccccc2-c2ccccc21	?	i	2%	24%
Cc1ccc(OCCSc2nnc(-c3cccs3)n2C)cc1	i	i	6%	13µM*
COC(=O)CCc1nc2c(C#N)c(-c3ccc(Cl)cc3)ccn2n1	i	i	1%	18%[9.22 µM]
O=C(COC(=O)/C=C/c1c(F)cccc1Cl)NCC1CCCO1 (stereo unspecified)	i	i	-5%	-9%
SMILES	FUS yeast rescue	Abeta rescue	aSyn rescue	TDP43 rescue
O=S(=O)(c1cc(Br)ccc1Br)N1CCCCCC1	i	i	4%	7.9µM*
CCC(C)Cn1c(/C=C/c2ccccc2)nc2ccccc21 (stereo unspecified)	i	i	.	14µM*
Cc1ccc(/C(N)=N/OC(=O)c2ccc3c(c2)OCO3)cc1	i	i	-10%	?
CSc1nc(N)nc(-c2cccs2)c1C#N	i	i	8%	20µM*
Cc1cc(-c2nnc(SCC(=O)Nc3c(C)cccc3C)n2N)n[nH]1	i	i	-2%	-4%
CC(C)Oc1cc(F)ccc1-c1cc(C(=O)NCC2CCCCC2)[nH]n1	?	i	-22%	18µM*
O=C1[C@H]2[C@H](C=CC[C@H]2C(=O)N2CCN(c3ccccc3)CC2)CCN1Cc1ccccc1	i	i	?	28µM*
O=C(NNC(=O)c1csc(-c2cccs2)n1)c1ccc(Cl)cc1	i	i	17%	22µM*
Cc1cccc(-n2nnc(C(=O)NCc3ccc4c(c3)OCO4)c2N)c1	i	i	10%	18µM*
COc1cc2c(cc1OC)C(COc1ccc(F)cc1)N(C(=O)c1cccc(F)c1)CC2 (stereo unspecified)	i	i	9%	35µM*
c1ccc(-c2cnc(-c3ccccc3)nn2)cc1	i	i	-1%	23%
Clc1ccccc1OCc1nnc(-c2ccccc2Br)o1	i	i	-3%	27%
Fc1ccc(-c2nc3c4ccccc4ccn3c2Cc2ccccc2C(F)(F)F)cc1	i	?	16%	?
O=C(c1ccc(F)cc1)C1CCN(C(=S)Nc2ccc(F)cc2)CC1	i	?	12%	22µM*
O=c1c(Cl)c(Cl)cnn1Cc1nnc(-c2ccccc2Br)o1	i	i	5%	13µM*
O=C(Nc1ccccc1N1CCOCC1)c1ccc2ccccc2n1	i	i	9%	13µM*
COc1cc(/C=N/N2C(=O)C3C4c5ccccc5C(c5ccccc54)C3C2=O)ccc1O (stereo unspecified)	.	i	-14%	-7%
Cc1ccc(-c2nc3scc(CCNC(=O)Cc4ccc(Cl)cc4)n3n2)cc1	i	i	.	0%[9.22 µM]
O=C(COC(=O)/C=C/c1ccc(Cl)cc1Cl)NCC1CCCO1 (stereo unspecified)	i	i	5%[1.84 µM]	20µM*
CCOC(=O)c1ccc(OCC2c3cc(OC)c(OC)cc3CCN2C(=O)Cc2ccc(F)cc2)cc1 (stereo unspecified)	13µM*	i	15%	20µM*
Nc1nc(SCc2ccccc2)sc1C(=O)N1CCCCC1	i	i	16%	13µM*
O=C(NC1CCN(Cc2ccccc2)CC1)C1CCN(S(=O)(=O)c2cccc([N+](=O)[O-])c2)CC1	i	i	-5%	-10%
CCOC(=O)c1cnn(-c2nc(-c3ccc(C)cc3)cs2)c1C(F)(F)F	i	i	0%	23%
COc1c(Cl)cc(C(=O)O)cc1Cl	i	i	-9%	35µM*
O=c1[nH][nH]c2c1[C@H](c1ccccc1)O[C@H](C1CCCCC1)C2	?	i	5%	35µM*
Cc1cccc(Nc2nc(Nc3cccc(C)c3)nc(N3CCOCC3)n2)c1	i	i	.	16µM*
CSc1cc(-c2ccncc2)nc(-c2ccc(Cl)cc2)c1	i	i	11%	11µM*
O=C(NC(=S)NCc1ccccc1Cl)c1cccs1	.	i	-14%	18µM*
O=C(COC(=O)/C=C/c1cccc([N+](=O)[O-])c1)NCC1CCCO1 (stereo unspecified)	i	i	-4%	-18%
COc1ccc(C(=O)Sc2ccc(C)cc2)cc1OC	i	i	-2%	11µM*

Screening results deposited in PubChem BioAssay by National Center for Advancing Translational Sciences (NCATS).
